# Rab9 promoter act: activates the Rab9 promoter. Potency, µM (highest dose often 9.22 µM), inactives show top-dose activation, negative = inhibition, most hits filed as activators. hit rate 2.8% among 320,000. Huh7 Rab9 promoter-luciferase reporter, luminescence, 24 h; further: % of control where 0% means no effect; nearly all actives have a fitted effect of over 60% in size
#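 Luciferase signal after 10 min detection reagent at ambient indicates Rab9 promoter upregulation; stably transfected Huh7 cells were treated 24 h with compound in DMSO at 37 °C, 5% CO2.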
# ELG1 genotox: inducers of genotoxicity in HEK293T ELG1-luciferase cells | HEK293T ELG1-luciferase reporter, luminescence, 16 h | Potency, µM (titrated, usually from 46 µM), without a hit: top-dose activity change, positive = activation, hits mostly activators | hit rate 1.3% among 330,000; further: % of control where 0% means no effect; nearly all actives have a fitted effect of over 60% in size
#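 ELG1-luciferase HEK293T cells, 2,000/well; compound pinned in; 16 hr, 37 °C, 5% CO2; ONE-Glo, 30 min RT; luminescence on CCD imager.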
# FLuc modulator: counter-screen for miR-21 project: firefly luciferase inhibitors or activators; P08659; purified FLuc, Km substrates, luminescence inhibition; Potency, µM (titrated, usually from 57.5 µM), for the others: at the highest dose activity change, negative = inhibition, most hits filed as inhibitors; hit rate 6.9% among 360,000; AID 588342;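 further: plate controls were vehicle for no effect and reference inhibitor for full effect; nearly all actives have a fitted effect of over 55% in size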
# Target sequence (P08659 whole entry, looked up): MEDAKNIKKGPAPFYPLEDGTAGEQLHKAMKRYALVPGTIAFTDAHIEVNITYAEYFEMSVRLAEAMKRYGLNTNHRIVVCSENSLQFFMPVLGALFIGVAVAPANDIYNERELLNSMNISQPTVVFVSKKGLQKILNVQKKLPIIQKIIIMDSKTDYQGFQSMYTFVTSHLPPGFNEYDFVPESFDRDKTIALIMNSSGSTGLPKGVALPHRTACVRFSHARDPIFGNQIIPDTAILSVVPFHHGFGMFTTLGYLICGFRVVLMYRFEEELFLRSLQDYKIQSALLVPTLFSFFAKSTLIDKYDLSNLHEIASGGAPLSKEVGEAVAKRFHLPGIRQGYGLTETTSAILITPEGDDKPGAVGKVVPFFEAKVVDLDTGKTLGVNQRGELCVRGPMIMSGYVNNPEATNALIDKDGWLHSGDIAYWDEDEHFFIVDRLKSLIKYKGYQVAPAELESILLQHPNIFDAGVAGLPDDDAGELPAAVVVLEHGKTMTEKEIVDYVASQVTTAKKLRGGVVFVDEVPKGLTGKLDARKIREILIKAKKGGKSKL
#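 Purified P. pyralis luciferase (10nM final) with 10uM D-luciferin and 10uM ATP (Km levels) in 50mM Tris acetate pH 7.5, 10mM Mg acetate, 0.01% Tween-20, 0.05% BSA; qHTS 6-point titration, ~60 µM downward; luminescence read.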
# KinaseGlo FLuc: blocks Kinase-Glo luciferase, a counter-screen artifact; Kinase-Glo luciferase, ATP luminescence, 8 min; Potency, µM (top dose mostly 38.3 µM), without a hit: at the top dose activity change, negative = inhibition, most hits filed as inhibitors; hit rate 0.28% among 200,000; AID 1379; Q27757; further: on the % scale 0 is the no-effect control and ±100 the full control effect; nearly all actives have a fitted effect of over 60% in size
#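 Light output from Kinase-Glo luciferase with luciferin and 10 uM ATP in 50 mM imidazole pH 7.2, KCl, MgCl2, Tween 20, BSA; compound pin-delivered, 8-min ambient incubation, then luminescence read.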
# SMN2 splice enh: increases expression of the SMN2 splice variant; AID 1458; HEK293 SMN2-luciferase splicing reporter, luminescence, 30-36 h; hit rate 2.8% among 210,000; Potency, µM (doses to about 46.1 µM), for the others: top-dose activity change, positive = activation, most hits filed as activators; further: % of control where 0% means no effect; nearly all actives have a fitted effect of over 55% in size
#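 HEK293 cells carry an SMN2 […]–luciferase reporter in which exon 7 inclusion puts luciferase in frame. Cells were plated 10-12 h before compound addition, then incubated 30-36 h at 37C. ONE-Glo luminescence was read; sodium butyrate at 4.5 mM final served as control.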
# NPC1 promoter act: NPC1 promoter activation; Huh7 NPC1 promoter luciferase reporter, 24 h; Potency, µM (top dose mostly 9.22 µM), without a hit: top-dose activation, actives largely listed as activators; hit rate 2.4% among 320,000; further: % of control where 0% means no effect; nearly all actives have a fitted effect of over 60% in size
#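 Luciferase expression driven by the NPC1 promoter was measured in stably transfected Huh7 cells after a 24 h compound incubation, using a luciferase reagent and a luminescence read.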
# * marks the source's active call; other numbers are inactive results; ? = inconclusive; / = no result given; [ ] = another dose, or the depositor's remark. Most compounds without a hit are left out; they make up all but 7.3% or so of the library. The call rests on the fitted dose curve; in most records, active means well fitted curve in the direction sought with a large enough effect; inconclusive means small, poorly fitted or top-dose-only effect, or another doubt; inactive means no such curve, though single readings can be large; an effect the other way counts as inactive or inconclusive. Potency means the concentration at half of the fitted maximal effect.
SMILES,Rab9 promoter act,ELG1 genotox,FLuc modulator,KinaseGlo FLuc,SMN2 splice enh,NPC1 promoter act
COc1cc(-c2nnc(CSc3nnc(Nc4ccc(C(C)C)cc4)s3)o2)cc(OC)c1OC,14.5%,0.4%,5.36µM*,-1.0%,?,4.8%
Cc1ccc(C(=O)N2c3ccccc3CC2C)o1 (stereo not drawn),1µM*,?,7.57µM*,11.2µM*,15.8µM*,2µM*
CCC(NC(=O)CCc1c(C)c2cc3c4c(oc3cc2oc1=O)CCCC4)C(=O)O (stereo not drawn),6.0%,6.3%,15.1µM*,/,/,-2.2%
O=C(Nc1nc(=O)c2ccccc2s1)c1ccccc1,20.5%,7.31µM*,4.26µM*,-3.6%,42.8%,-0.1%
CC(C)(C)c1ccc(Cn2c(=O)cnc3ccccc32)cc1,-0.7%,?,15.1µM*,/,/,-0.6%
COc1ccccc1OCCn1c(CO)nc2ccccc21,-0.1%,-4.6%,-16.3%,-4.6%,-17.5%,17.1%
CCOc1ccc2nc(N3CCCC(C(=O)Nc4ccc(OC)cc4)C3)sc2c1 (stereo not drawn),/,/,1.51µM*,/,21.8%,/
O=C(N/N=C/c1ccccn1)c1cc(-c2cccc3ccccc23)n[nH]1,2.8%,-3.5%,?,1.2%,23.2%,7.3%
COc1ccc(NC(=O)N2CCCC3(CCN(C(=O)c4ccco4)CC3)C2)cc1,/,/,/,-3.7%,13.9%,/
CC(C)(C)c1ccc(C(=O)Nc2ccccc2Cl)cc1,0.708µM*,0.3%,1.9µM*,-4.6%,/,0.794µM*
O=Cc1cc(-c2ccccc2)[nH]c1-c1ccccc1,?,2.8%,?,/,/,?
Cc1nnc2ccc(-c3ccc(NS(=O)(=O)c4ccccc4F)cc3)nn12,-5.5%,20.6µM*,1.0%,/,/,-5.8%
CCOc1ccc(S(=O)(=O)Nc2cccc(-c3ccc(N4CCCCCC4)nn3)c2)cc1,0.3%,?,8.49µM*,/,/,3.4%
O=C(Nc1ccc(F)cc1)c1ccc2c(=O)n3c(nc2c1)CCCCC3,4.47µM*,?,13.5µM*,/,/,3.16µM*
COc1ccc2nc(SCC(=O)/C(C#N)=C(\C)N)[nH]c2c1,0.631µM*,?,8.49µM*,/,/,1.12µM*
Cc1nc(-c2ccc(C(=O)Nc3cccc(Br)c3)cc2)cs1,?,?,1.07µM*,?,10µM*,?
Cc1cc(C)nc(NC(=O)c2ccc(C)c([N+](=O)[O-])c2)n1,-7.0%,-0.4%,7.3%,-1.6%,2.3%,-5.0%
Cc1nc2ccc(NC(=O)c3ccco3)cc2s1,2.82µM*,?,?,-5.9%,/,?
Cc1ccc(NC(=O)N2CCN(Cc3nc4ccc(C)cc4o3)CC2)cc1,/,/,-4.2%,/,/,/
COc1cc(NC(=O)Cn2c(=O)n(Cc3ccccc3)c(=O)c3oc4ccccc4c32)cc(OC)c1,/,/,6.5%,/,/,/
NC(=S)N/N=C/c1ccccc1O,-5.7%,-5.2%,2.1%,/,/,2.0%
CC(=O)NS(=O)(=O)c1ccc(NC(=O)/C=C/c2cn(-c3ccccc3)nc2-c2ccccc2)cc1,-3.8%,0.5%,9.53µM*,4.2%,7.6%,-2.8%
CC1CCN(C(=O)CSc2ccc(-c3ccccc3)nn2)CC1,-1.7%,-8.1%,-14.2%,5.6%,-23.9%,0.0%
COc1ccc(NC2CCCN(C(=O)CN3CCOC3=O)C2)cc1 (stereo not drawn),?,?,10.7µM*,/,/,?
COC(=O)c1c(-c2ccccc2)csc1NC1=NS(=O)(=O)c2ccccc21,2.51µM*,?,0.601µM*,-3.6%,0.562µM*,24.6%
SMILES,Rab9 promoter act,ELG1 genotox,FLuc modulator,KinaseGlo FLuc,SMN2 splice enh,NPC1 promoter act
Oc1ccccc1-c1csc(-c2ccccc2)n1,?,-10.5%,5.36µM*,-20.8%,?,-5.5%
O=C1SC(SCc2ccccc2)=N/C1=C\c1ccc(C(=O)O)cc1,-2.5%,-0.1%,23.9µM*,-2.3%,/,-2.4%
O=C(NN=C1CCN(Cc2ccccc2)CC1)c1cc2ccccc2cc1O,5.2%,0.6%,?,1.5%,13.2%,-1.4%
O=C(O)c1cccc(S(=O)(=O)Nc2ccc(OCc3ccccc3)cc2)c1,-2.8%,-3.7%,-8.0%,/,/,1.4%
Cc1cc(C(=O)OCC(=O)Nc2cc(Cl)ccc2C)c(C)o1,3.4%,3.9%,-0.5%,/,/,1.1%
CCOc1ccc(C(=O)Nc2ncccc2Cl)cc1,?,?,15.1µM*,-5.7%,/,?
CCc1ccc(S(=O)(=O)Nc2ccc(-c3ccc4nnc(C)n4n3)cc2)s1,-3.3%,23.1µM*,17.5%,/,/,-4.4%
Cc1cccc(C(=O)NNC(=O)C23CC4CC(CC(C4)C2)C3)c1O,14.4%,22.8%,15.1µM*,/,/,-4.4%
CCC(c1nnc(SCCNCCO)n1CCN1CCOCC1)N(C)C (stereo not drawn),3.2%,1.2%,0.2%,9.6%,-4.2%,-3.3%
COc1ccc(-c2cn3c(n2)sc2cc(C(=O)NCc4ccccc4)ccc23)cc1,/,/,2.2%,/,/,/
COc1nc(Nc2ccc(C(C)C)cc2)nc(OC)n1,19.6%,15.5%,?,-4.4%,?,24.7%
CC(=O)NCC(=O)NC(C(=O)Nc1ccc2c(c1)OCCO2)c1ccc(C)cc1 (stereo not drawn),1.8%,12.9%,-11.9%,0.9%,12.3%,-1.2%
COc1ccc(OC)c(NC(=O)c2c(NCc3cccs3)sc3c2CCCCC3)c1,/,/,-17.5%,/,/,/
O=C(NC1CCCCCC1)C(=S)NC1CCCCC1,-4.1%,?,5.36µM*,-5.1%,-36.2%,2.51µM*
Cc1cc(=O)n2[nH]c(-c3ccc(Cl)cc3)cc2n1,3.55µM*,13.3%,12µM*,-1.1%,14.1µM*,?
O=C(O)CCC(=O)Nc1ccc(C(=O)OCC(=O)c2ccc(Cl)cc2Cl)cc1,-8.5%,-0.1%,13.5µM*,-1.7%,/,-5.5%
Cc1ccccc1NC(=O)c1ccc2nc(N3CCOCC3)sc2c1,?,11.6%,-11.1%,/,/,-2.4%
COC(=O)c1ccc2c(c1)C(C)(C)C(/C=C/c1ccc(O)cc1)=[N+]2C,-36.4%,?,13.5µM*,?,-93.3%,-36.8%
O=C(OCc1ccccc1F)c1ccc2c(c1)-c1ccccc1C2=O,2.24µM*,?,?,-3.1%,?,2.24µM*
Cn1c(C(=O)NCCCN2CCCCCC2)cc2c(=O)n(C)c3ccccc3c21,-9.3%,?,0.4%,4.6%,12.6µM*,-2.1%
Cc1ccc(C(=O)Nc2nc(-c3ccccn3)cs2)o1,-1.2%,3.8%,19µM*,/,/,-1.5%
CC(OC(=O)c1cc(Cl)ccc1[N+](=O)[O-])C(=O)NC(C)c1ccc(F)cc1 (stereo not drawn),-4.0%,-1.5%,5.0%,3.9%,?,-4.1%
COc1ccc(C(CNC(=O)CCNS(=O)(=O)c2ccc(C)cc2)N2CCOCC2)cc1 (stereo not drawn),-3.0%,-2.6%,3.3%,/,/,-3.6%

# Screening results from PubChem BioAssay.
